CatL block – inhibitors of human cathepsin L; P07711; purified cathepsin L, fluorogenic substrate, fluorescence; inhibition, %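 (tested at 10 µM)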; 0.17% of 58,000 active; AID 460; in the data active means inhibition above about 45%;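 further: 0% = enzyme with no compound and 100% = no enzyme blank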
WNV protease inh – WNV NS2B-NS3 proteinase inhibition; WNV NS2B-NS3 protease, fluorogenic substrate Ex360/Em465; stronger effect = lower value; z-score (test concentration not listed); 0.18% of 65,000 active; AID 577; in the data active means z-score below about -3
CatB inh – inhibitors of human cathepsin B. purified cathepsin B, fluorogenic substrate, fluorescence. 0.1% of 63,000 active. inhibition, %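 (tested at 10 µM)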. AID 453; in the data active means inhibition above about 21%;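 further: 0% = enzyme with no compound and 100% = no enzyme blank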
CatB mix inh – human cathepsin B inhibition by mixtures | inhibition, %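 (ten-compound pools at 5 µM per compound and 50 µM total)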 | Purified cathepsin B, AMC dipeptide fluorescence, compound mixtures | 0.06% of 62,000 active; in the data active means inhibition above about 22%, passing the limit was not always enough;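 further: 0% = enzyme without compound and 100% = no enzyme blank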
CatS inh – blocks human cathepsin S protease activity; AID 501; recombinant cathepsin S, AMC dipeptide fluorescence, pooled mixtures; 0.06% of 62,000 active; inhibition, %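 (tested at 5 µM per compound within 10-compound mixtures)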; in the data active means inhibition above about 32%, passing the limit was not always enough;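 further: 0% = enzyme without compound and 100% = blank without enzyme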
Target sequence (P25774 115-331 limits assumed): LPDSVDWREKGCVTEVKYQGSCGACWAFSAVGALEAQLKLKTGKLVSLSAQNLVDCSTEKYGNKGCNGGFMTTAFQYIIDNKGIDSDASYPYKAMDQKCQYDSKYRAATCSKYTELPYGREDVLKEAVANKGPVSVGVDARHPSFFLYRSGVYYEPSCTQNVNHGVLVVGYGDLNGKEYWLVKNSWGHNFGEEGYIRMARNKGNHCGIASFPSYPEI
* hit, by the source's call; . = not tested or not shown. Compounds with a hit are over-represented: about 0.42% of the library has one in this group of screens.

SMILES	CatL block	WNV protease inh	CatB inh	CatB mix inh	CatS inh
O[C@H]1C2CCC1C(N1CCCCC1)CC2 (stereo partly drawn)	-11	-0.33	3	1	-4
Cc1cccc(NC(=O)CSc2nnc([C@@H](N)Cc3c[nH]c4ccccc34)o2)c1C	101*	-0.67	1	1	10
O=S(=O)(c1ccc(Cl)cc1)N1CN2CCN(C2)C1	-6	-4.8*	2	1	18
C=CCC1(CN2CCCCCC2=O)C(=O)NC(=O)NC1=O	12	-6.5*	-1	.	.
CCn1nc(-c2ccccc2)nc2c(=O)n(C)c(=O)nc1-2	85*	-0.24	76*	47	.
CCOP(=O)(C#CC(C)(C)C)C1(O)CCCCC1 (stereo not drawn)	-2	0.79	-1	-2	0
Cc1nonc1-c1nc(-c2nonc2N)n[nH]1	23	-1.1	12	22*	20
CCSP1(=S)N=C(N2CCOCC2)C(C#N)=C2CCCN21 (stereo not drawn)	-3	0.24	-5	2	-11
OCc1cnc[nH]1	.	-0.47	.	.	.
O=P1(Nc2ccc(F)cc2)COc2ccccc2OC1	-6	0.44	-2	-2	-7

Assay outcomes from PubChem.
